This is a sample that favours compounds with a hit; in the whole collection about 1.4% have one here.
BRCA1 expr up: increases BRCA1 expression | MCF7-BRCA1-FFLuc reporter, luminescence, 48 h; response scale: scaled: vehicle 0%, 10 µM genistein 100% | Potency, µM (top dose mostly 46.1 µM), for inactives: at the highest dose activation, hits mostly activators | 1.1% of 380,000 active | AID 624202; note: potency is the fitted concentration of half-maximal effect; nearly all actives have a fitted effect of over 80% in size
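MCF7-BRCA1-FFLuc, 2000 cells/well; 2 h attach, 37 °C/5% CO2; compound 48 h; luciferase substrate 15 min; luminescence end-point. Norm. to genistein 10 microM max activation and DMSO; concentration-response curves fitted.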
Nrf2 activator: activators of Nrf2 (ARE) signaling; AREc32 ARE-luciferase reporter (MCF7-derived line), luminescence, 24 h; 0.31% of 410,000 active; Potency, µM (titrated, usually from 46.1 µM), for inactives: at the highest dose activation, most hits filed as activators; note: potency is the fitted concentration of half-maximal effect; % of control where 0% means no effect; nearly all actives have a fitted effect of over 65% in size
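Luminescent ARE reporter assay in AREc32_Fluc cells: overnight plating at 37 deg C, 24 hr compound incubation, Steady-Glo added, 30 min RT before reading.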
IL2 activator: activators of IL-2. IL-2 activation reporter assay, cell-based qHTS; stimulated with anti-CD3/CD4/CD28 beads; in transgenic mouse T cells. 0.065% of 360,000 active. activation, % (series mostly up to about 46 µM); in the data active = activation above about 50%; inconclusive = mostly about 30% to 49%; note: 0% is about no effect
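Unstimulated transgenic mouse T cells preincubated 60 min with compound, then stimulated with anti-CD3/anti-CD4-coated beads plus anti-CD28 for 18 h at 37 degrees C. IL-2 response read as EGFP and DsRed fluorescence by plate cytometry.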
Chronic BCR inh: blocks chronic active B-cell receptor signaling; Potency, µM (doses to about 46.1 µM), inactives show at the top dose activity change, negative = inhibition, usual class: inhibitors; AID 493014; 0.05% of 340,000 active; ABC-DLBCL IkBa-CBG/CBR reporter, luminescence ratio, 4 h; active = well fitted inhibition curve with a large enough effect in the signal ratio, with a control signal flat, not every such curve was filed as active; inconclusive = small, poorly fitted or top-dose-only effect, or effect the other way, or a change in a side signal; the % refers to the signal ratio;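 note: potency is the fitted concentration of half-maximal effect; plate controls were basal doxycycline-induced cells for no effect and cells given 10 µM MG132 for full effect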
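TMD8 ABC-DLBCL cells carrying doxycycline-inducible green luciferase fused to IkappaBalpha plus unfused red luciferase were exposed to compounds (up to 46 uM) for 4 hrs at 37C. Activity came from the overlap-corrected green/red luminescence ratio.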
N370S GC mod: inhibitors or activators of N370S glucocerebrosidase for Gaucher disease; P04062; N370S GC spleen homogenate, 4MU-glucoside fluorescence; Potency, µM (doses to about 59.4 µM), for inactives: at the highest dose activity change, negative = inhibition, hits mostly inhibitors; 0.092% of 330,000 active; AID 2101;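 note: potency is the fitted concentration of half-maximal effect; 0% = full enzyme activity and -100% = no enzyme basal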
Integrin act MD: integrin-mediated muscular dystrophy alleviation activation | 0.064% of 350,000 active | alpha7betagal myoblasts, beta-gal FDG fluorescence, 48 h | AID 624291 | Potency, µM (highest dose often 38.3 µM), inactives show at the highest dose activation, actives largely listed as activators;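 note: potency is the fitted concentration of half-maximal effect; 100% = response of the positive control SU9516; nearly all actives have a fitted effect of over 60% in size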
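alpha7betagal+/- myoblasts (passage 13, 250/well) treated 48 h at 37C with compounds at 1:260 dilution of DMSO stock. Lysed, then beta-galactosidase activity read as FDG fluorescence (ex 480/em 540) after 30 min, with pre-read for autofluorescence.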
* marks the source's active call; other numbers are inactive results; ? = inconclusive; · = no result given; [ ] = another dose, or the depositor's remark. Unless noted, calls come from the whole dose curve; as a rule, active = well fitted curve in the direction sought with a large enough effect; inconclusive = small, poorly fitted or top-dose-only effect, or another doubt; inactive = no such curve, though single readings can be large; an effect the other way counts as inactive or inconclusive.

SMILES	BRCA1 expr up	Nrf2 activator	IL2 activator	Chronic BCR inh	N370S GC mod	Integrin act MD
Oc1cccc(NC(=S)N=Nc2c(O)[nH]c3ccc(Br)cc23)c1	-63%	?	-5	?	7.9µM*	0%
N/C(=N\OC(=O)COc1ccc(Cl)cc1Br)c1cccnc1	102%	5%	2	?	5%	1%
CN(C)CCCN(C(=O)c1ccc(S(=O)(=O)N2CCCCCC2)cc1)c1nc2c(F)cccc2s1	1%	3%	0	?	-17%	14%
O=C1CN(c2ccccc2)C(=S)N1C(=O)c1ccc(Br)cc1	3.2µM*	7%	0	?	8%	-37%
CCOc1ccc(CNc2ccc3c(c2)nc(C)n3C)cc1	11µM*	3%	-3	1%	4%	-18%
CCc1nc2ccc(C(=O)N3CCN(C(=O)c4ccco4)CC3)cn2c1N(C)Cc1ccc(OC)cc1	6%	1%	0	·	·	·
Fc1ccc2cc(-c3ccsc3)ncc2c1	-26%	8.9µM*	2	2%	·	17%
N/C(=N\OC(=O)c1ccc(Br)cc1)c1cccc([N+](=O)[O-])c1	?	14%	-1	4%	1%	0%
COc1cc(C(=O)NNC(=S)Nc2ccc(S(N)(=O)=O)cc2)cc(OC)c1OC	-13%	0%	2	?	3%	-29%
Oc1ccc(Br)cc1/C=N/n1c(-c2ccccc2)n[nH]c1=S	-2%	-1%	-1	4%	-2%	33%
O=C(NC1CC1)c1ccc(-c2cnc3cccnn23)cc1	7.9µM*	0%	-1	·	·	·
CC1(C(=O)O)CCC(C(=O)NNC(=O)c2ccccc2Cl)C1(C)C (centres undefined)	2%	-1%	2	·	·	8%
CCn1cc(/C=C/c2cc[n+](C)cc2)c2ccccc21	-70%	3%	113*	2%	-24%	-67%
Cc1cc(NS(C)(=O)=O)c(=O)n(Cc2cccc(C(F)(F)F)c2)c1	6%	-1%	-3	·	·	-2%
Cc1ccc(NC(=O)c2nsc(Cl)c2Cl)cc1	7%	5.6µM*	0	?	2%	0%
COc1ccc(C(C#N)=C2C=C(Cl)C(=NO)C=C2Cl)cc1	5%	11µM*	-4	·	·	-32%
CC(=O)Nc1ccc2c(c1)C(=Nc1ccccc1)c1ccccc1-2	31%	11µM*	-1	·	·	8%
COc1ccccc1C#CC1=CC(=O)CC(C)(C)C1	-15%	14µM*	-1	·	·	-41%
C=CCn1c(SCC(=O)Nc2ccc(N3CCOCC3)cc2)nnc1-c1ccco1	1%	1%	0	-2%	-2%	-3%
O=C(NNC(=O)c1ccc([N+](=O)[O-])o1)c1ccccc1	-48%	22µM*	0	?	?	-34%
O=C(Cc1cccs1)Nc1ccc(Cl)cc1	52%	4%	2	?	10%	28%
COc1ccc(C#CC2=CC(=O)CC(C)(C)C2)cc1	59%	13µM*	-1	·	·	-37%
O=C(CCCc1ccncc1)c1ccccc1	4µM*	0%	0	·	·	17%
CC(=O)Nc1cccc(-c2cc(N3CCN(CCO)CC3)n3nccc3n2)c1	-18%	0%[9.22 µM]	2	·	·	·
CC(N)c1csc(Nc2nccc(C(F)(F)F)n2)n1 (centres undefined)	-17%	1%	0	·	·	·
Oc1ccc(Cl)cc1Nc1nc2ccccc2n2cnnc12	-16%	25%	·	·	·	·
COc1ccc(C(=O)NCCn2ccc3ccccc32)cc1	?	0%	1	2%	2%	15%
CCOc1ccc(-c2nnc(NC(=O)Cc3cc(OC)c(OC)c(OC)c3)o2)cc1	51%	0%	-1	4%	-6%	-8%
